The structures appear in SMILES notation. Records with an inconclusive call do not appear. Entries that show only a call come without a potency. Calls of active or inactive are those of the source. Calls follow the shape of the dose curve; as a rule, active = well fitted inhibition curve with a large enough effect; inconclusive = small, poorly fitted or top-dose-only effect; inactive = flat fitted curve, though single readings scatter.

We go through 39 compounds from PubChem BioAssay (NCATS).
Potency is read from the fitted curve at half-maximal effect.

This test deals with Calcium and integrin-binding protein 1 (Homo sapiens) (UniProt Q99828). Nature of the test: Primary qHTS for Identification of Calcium Integrin Binding Protein 1 (CIB1) Competitor (AID 1508620). The settings on record: CIB1-GST / FITC-alphaIIb peptide fluorescence polarization; series mostly up to 114 µM. The procedure, abridged: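 Fluorescence polarization competition: CIB1-GST (1 uM final) preincubated with compound 15 min at room temperature, then FITC-labeled alphaIIb peptide (100 nM final) added for another 15 min. Polarization read at Ex 480/Em 540.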
Sequence of Calcium and integrin-binding protein 1 (Homo sapiens) (Q99828 whole entry, looked up): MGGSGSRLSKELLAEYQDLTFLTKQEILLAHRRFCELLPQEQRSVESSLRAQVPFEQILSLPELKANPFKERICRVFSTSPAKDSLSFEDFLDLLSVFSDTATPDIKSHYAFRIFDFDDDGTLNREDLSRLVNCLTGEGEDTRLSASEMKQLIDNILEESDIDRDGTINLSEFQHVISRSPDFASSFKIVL
(In general: Quantitative high-throughput screening tests each substance at several concentrations.)
In the case of `O=C1CCc2cc(S(=O)(=O)Nc3cccc(-c4ccccc4)c3)ccc2N1`, the Potency entry is “inactive”.
The same measure for `CN1CCc2ccc3c4c2[C@]1(C)Cc1cccc(c1-4)OCO3`: 39.8 µM (active).
The same measure for `C=CCSc1nnc(-c2cccc3ccccc23)o1`: “inactive”; for `O=C(Cc1nnc(CNC(=O)c2ccccc2)o1)Nc1cc(C(F)(F)F)ccc1Cl`: “inactive”; for `CCCCN(C)C(=O)Cn1nc(-c2cccc(C)c2)ccc1=O`: “inactive”.
Take `CC(Nc1nc(-c2ccccc2C(F)(F)F)nc2ccccc12)c1ccc(-c2ccccc2)cc1` (centres undefined): the Potency entry is “inactive”.
Then `O=C(/C=C/c1c(F)c(F)c(F)c(F)c1F)Nc1cccc([S+](=O)([O-])Nc2ccccc2F)c1`, with “inactive”; and `Cc1ccc(CNc2ncnc3ccc(-c4sc(C)nc4C)cc23)o1`, with “inactive”; and `Cc1ccc(NS(=O)(=O)c2ccc(C(=O)Nc3nc(-c4ccccc4)cs3)cc2)cc1`, with “inactive”.
The same measure for `COc1cc(-c2ccc3ncnc(NCCc4cnc[nH]4)c3c2)cc(OC)c1OC`: “inactive”.
The same measure for `Nc1ccc2c(=O)n3nc(Nc4ccc5c(c4)CCC5)sc3nc2c1`: “inactive”.
For `O=C1CCCC2=C1C(c1[nH]ncc1Cl)NC(=NCc1nccs1)N2` (centres undefined), the Potency result was “inactive”.
With `Cc1cccc(C)c1OCc1cccc(C2Nc3ccccc3C(=O)N2Cc2ccco2)c1` (centres undefined), the Potency entry was “inactive”.
Then `NC(=O)c1ccccc1-c1noc(-c2ccccc2F)n1`, with “inactive”.
`O=S(=O)(NCCCCCCNS(=O)(=O)c1c(F)cccc1F)c1ccc2c(c1)OCCO2`: the Potency entry is “inactive”.
Take `N#Cc1nc(Nc2cc(F)cc(F)c2)nc(Nc2cc(F)cc(F)c2)n1`: the Potency result was “inactive”.
For the compound `N#Cc1c(-c2ccc3ccccc3c2)no[n+]1[O-]`, the Potency entry is “inactive”.
Then `COc1ccc2nc(-c3ccc(N(C)C)cc3)sc2c1`, with “inactive”; and `O=C(Cc1ccc(Cl)c(Cl)c1)Nc1ccc(S(=O)(=O)O)cc1`, with “inactive”.
The same measure for `Cc1nc(C(C)N(C)c2ncnc3ccc(-c4ccc5c(c4)OCO5)cc23)cs1` (centres undefined): “inactive”; for `CC(C)c1ccccc1-c1ncc(F)c(NCc2ccc(-n3ccnn3)cc2)n1`: “inactive”.
For the compound `Cc1ccc(N[S+](=O)([O-])c2cc3c(cc2Cl)CCC(=O)N3)cc1Br`, the Potency entry was “inactive”.
As to `Cc1ccc(OCCn2c(CCNC(=O)C3CCCC3)nc3ccccc32)cc1`, the Potency result is “inactive”.
As for `CN(C)c1cccc(-c2csc(N3CCC(C(N)=O)CC3)n2)c1`, the Potency result is “inactive”.
As to `Cn1cccc1CN=C1NC2=C(C(=O)CCC2)C(c2[nH]ncc2Cl)N1` (centres undefined), the Potency entry is “inactive”.
Take `Fc1cccc(CSc2nc3ncc(Br)cc3[nH]2)c1`: the Potency entry is “inactive”.
As for `Cc1ccnc(NC(=S)Nc2cccc([S+](=O)([O-])Nc3ccccc3F)c2)c1`, the Potency entry was “inactive”.
On to `CC(C)(C)c1ccc(NC(=O)c2cccs2)cn1`, for which the Potency entry was “inactive”.
Take `O=S(=O)(c1ccc2c(c1)OCCO2)N1CCN(S(=O)(=O)c2ccc(F)c(F)c2F)CC1`: the Potency result was “inactive”.
Regarding `CCOC(=O)c1cccc(NS(=O)(=O)c2ccc(NC(=O)Cc3ccc(Cl)c(Cl)c3)cc2)c1`, the Potency result was “inactive”.
Regarding `COc1ccc(-c2nnc3n2N=C(c2ccccc2OC)CS3)c(OC)c1`, the Potency entry was “inactive”.
`CN1C(=O)NC(c2ccccc2Cl)C2=C1CCCC2=O` (centres undefined): the Potency entry was “inactive”.
The same measure for `CC(C)(C)OC(=O)N1CCN(c2ncc(NCc3ccc(-c4ccc(C#N)cc4)o3)cn2)CC1`: “inactive”; for `Cc1ccc(OCCn2c(CCNC(=O)c3ccccc3N)nc3ccccc32)cc1`: “inactive”.
Then `CCOC(=O)c1ccc(-c2ccc3ncnc(NCc4csc(C)n4)c3c2)o1`, with “inactive”.
The same measure for `O=S(=O)(NC1CCN(S(=O)(=O)c2c(F)cccc2F)C1)c1ccc2c(c1)OCCO2` (centres undefined): “inactive”.
`Cc1nc(-c2ccc([S+](=O)([O-])N3CCN([S+](=O)([O-])c4c(F)cccc4F)CC3)s2)cs1`: the Potency entry was “inactive”.
The same measure for `COc1ccc(C2Nc3ccccc3C(=O)N2Cc2cccs2)cc1COc1c(C)cc(NC(C)=O)cc1C` (centres undefined): “inactive”.
With `COc1ccc(NC(=O)CSc2nnc(-c3cccc(S(=O)(=O)N4CCCC4)c3)n2-c2ccccc2)cc1`, the Potency result is “inactive”.
